Experimental data published in PubChem BioAssay.
The source made the active and inactive calls.

How the values were obtained:
[1] = small molecules captured by biotinylated probe aFSTL3 – biochemical, small-molecule microarray, fluorescence 635/667, stem cell growth factor project, primary screen (AID 1064); conditions: higher = more signal;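 further: measures binding of the biotinylated anti-FSTL3 antibody to printed compounds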
[2] = binders from COS7 lysate, DM2A8 probe, primary screen, torsin A project, cell lysate, small-molecule microarray, fluorescence 635/667 (AID 1065); conditions: higher = more signal, COS7 lysate expressing mutant human TOR1A
[3] = small molecules captured by biotinylated probe aFGF2 – biochemical, small-molecule microarray, fluorescence 635/667, stem cell growth factor project, primary screen (AID 1067); conditions: higher = more signal;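 further: measures binding of biotinylated aFGF2 protein to printed compounds on slides; z-score merges feature fluorescence and signal-to-noise across triplicate slides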
[4] = small molecules captured by biotinylated probe aFGF10 – biochemical, small-molecule microarray, fluorescence 635/667, stem cell growth factor project, primary screen (AID 1071); conditions: higher = more signal;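 further: score merges 667 nm spot intensity and signal to noise from triplicate slides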
[5] = molecular target: Neurogenic locus notch homolog protein 2 (Homo sapiens) (UniProt Q04721); experiment: small molecules binding Notch2 protein – biochemical, small-molecule microarray, 635 nm fluorescence, stem cell growth factors, primary screen (AID 1073); conditions: higher = more signal
Neurogenic locus notch homolog protein 2 (Homo sapiens), sequence (Q04721 whole entry, looked up, canonical isoform): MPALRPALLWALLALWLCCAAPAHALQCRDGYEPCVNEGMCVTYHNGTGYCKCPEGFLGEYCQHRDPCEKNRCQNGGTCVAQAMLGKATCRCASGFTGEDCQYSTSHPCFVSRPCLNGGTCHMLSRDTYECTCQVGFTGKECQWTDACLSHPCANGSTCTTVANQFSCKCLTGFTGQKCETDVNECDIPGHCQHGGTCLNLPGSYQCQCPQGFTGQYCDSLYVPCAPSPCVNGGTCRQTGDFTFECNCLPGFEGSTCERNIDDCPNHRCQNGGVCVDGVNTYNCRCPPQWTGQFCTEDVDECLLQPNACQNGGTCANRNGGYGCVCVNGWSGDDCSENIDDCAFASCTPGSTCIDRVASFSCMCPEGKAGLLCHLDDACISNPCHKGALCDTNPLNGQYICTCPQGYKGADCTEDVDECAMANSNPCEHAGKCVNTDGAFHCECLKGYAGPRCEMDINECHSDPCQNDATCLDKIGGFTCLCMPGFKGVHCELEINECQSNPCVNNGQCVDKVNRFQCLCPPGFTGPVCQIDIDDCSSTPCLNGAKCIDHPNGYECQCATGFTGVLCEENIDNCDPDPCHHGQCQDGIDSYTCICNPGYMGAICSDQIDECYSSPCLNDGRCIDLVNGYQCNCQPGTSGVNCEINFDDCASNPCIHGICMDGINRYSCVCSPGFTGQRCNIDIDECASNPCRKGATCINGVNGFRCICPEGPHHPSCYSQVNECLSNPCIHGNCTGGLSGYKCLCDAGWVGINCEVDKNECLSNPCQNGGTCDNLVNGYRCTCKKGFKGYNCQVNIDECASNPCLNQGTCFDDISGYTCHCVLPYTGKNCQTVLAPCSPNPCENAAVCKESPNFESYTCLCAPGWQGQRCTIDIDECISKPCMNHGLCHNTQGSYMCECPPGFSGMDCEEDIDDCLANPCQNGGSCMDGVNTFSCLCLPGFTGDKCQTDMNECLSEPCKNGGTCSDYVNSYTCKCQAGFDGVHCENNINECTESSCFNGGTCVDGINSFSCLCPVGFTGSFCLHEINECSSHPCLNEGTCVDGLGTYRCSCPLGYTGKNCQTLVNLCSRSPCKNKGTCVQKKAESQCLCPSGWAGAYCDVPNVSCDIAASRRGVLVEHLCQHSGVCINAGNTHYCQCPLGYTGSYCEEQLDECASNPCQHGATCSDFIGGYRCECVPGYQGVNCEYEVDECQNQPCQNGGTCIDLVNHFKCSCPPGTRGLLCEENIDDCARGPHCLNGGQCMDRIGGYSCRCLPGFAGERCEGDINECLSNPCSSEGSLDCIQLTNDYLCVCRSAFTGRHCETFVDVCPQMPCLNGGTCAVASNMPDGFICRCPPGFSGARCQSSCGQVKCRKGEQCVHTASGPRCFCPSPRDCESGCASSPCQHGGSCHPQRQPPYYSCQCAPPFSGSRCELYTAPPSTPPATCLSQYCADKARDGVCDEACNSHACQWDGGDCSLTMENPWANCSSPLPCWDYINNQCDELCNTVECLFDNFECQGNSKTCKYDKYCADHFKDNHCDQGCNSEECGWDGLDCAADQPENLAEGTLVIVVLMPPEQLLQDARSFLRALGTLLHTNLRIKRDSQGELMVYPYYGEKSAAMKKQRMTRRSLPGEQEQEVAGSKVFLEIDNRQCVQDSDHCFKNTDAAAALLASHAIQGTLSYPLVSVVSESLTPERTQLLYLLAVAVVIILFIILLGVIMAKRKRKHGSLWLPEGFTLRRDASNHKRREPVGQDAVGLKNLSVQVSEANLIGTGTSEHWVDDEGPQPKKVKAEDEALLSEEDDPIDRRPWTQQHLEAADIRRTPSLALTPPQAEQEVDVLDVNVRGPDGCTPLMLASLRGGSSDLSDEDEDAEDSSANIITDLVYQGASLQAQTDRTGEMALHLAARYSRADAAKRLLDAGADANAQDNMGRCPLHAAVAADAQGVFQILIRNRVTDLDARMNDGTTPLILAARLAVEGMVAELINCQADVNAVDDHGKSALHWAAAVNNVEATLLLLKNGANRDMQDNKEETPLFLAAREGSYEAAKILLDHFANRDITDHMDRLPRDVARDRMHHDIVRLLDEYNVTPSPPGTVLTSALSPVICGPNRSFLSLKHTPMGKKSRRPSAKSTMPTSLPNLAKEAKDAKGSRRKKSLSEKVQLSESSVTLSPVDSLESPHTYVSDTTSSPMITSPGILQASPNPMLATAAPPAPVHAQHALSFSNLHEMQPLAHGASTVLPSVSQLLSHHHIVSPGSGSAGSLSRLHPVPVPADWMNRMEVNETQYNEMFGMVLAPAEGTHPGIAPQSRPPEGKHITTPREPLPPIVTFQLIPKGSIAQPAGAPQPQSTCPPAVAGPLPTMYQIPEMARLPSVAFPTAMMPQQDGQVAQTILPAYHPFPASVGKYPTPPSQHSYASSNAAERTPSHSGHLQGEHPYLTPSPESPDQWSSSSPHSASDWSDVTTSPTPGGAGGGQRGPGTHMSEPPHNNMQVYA

[6] = molecular target: Pro-neuregulin-1, membrane-bound isoform (Homo sapiens) (UniProt Q02297); experiment: small molecules binding neuregulin-1 protein – biochemical, small-molecule microarray, fluorescence 635/667, psychiatric disease protein project, primary screen (AID 1075); conditions: NRG1 binding, 635 nm fluorescence, higher = more signal;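 further: score combines 667 nm spot fluorescence with signal to noise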
[7] = test system: Neuregulin-1 EGF-like domain; experiment: small molecules binding NRG1 EGF domain – biochemical, small-molecule microarray, 635 nm fluorescence, primary screen (AID 1081); conditions: higher = more signal;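 further: binding of the protein to compounds printed on small-molecule microarray slides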
[8] = FRG1 expression reporter modulators in myotubes – cell-based, C2C12 myotubes, firefly/Renilla luciferase, luminescence, FRG1 inhibition for FSHD, primary screen (AID 1084); conditions: FRG1 promoter luciferase, higher = more signal, called active from +8 up or from −8 down
[9] = small molecules captured by biotinylated probe aFST – biochemical, small-molecule microarray, fluorescence 635/667, stem cell growth factor project, primary screen (AID 1086); conditions: higher = more signal;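 further: score merges 667 nm fluorescence with signal-to-noise of each printed compound spot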
[10] = binders of probe aHhip on microarray, primary screen, stem cell growth factor project, biochemical, small-molecule microarray, fluorescence 635/667 (AID 1087); conditions: higher = more signal;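 further: score merges spot fluorescence at 667nm with spot signal to noise ratio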
[11] = test system: PRMT1 (protein arginine N-methyltransferase 1); experiment: small molecules binding arginine methyltransferase PRMT1 – biochemical, small-molecule microarray, 635 nm fluorescence, primary screen (AID 1088); conditions: higher = more signal;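 further: binding of Prmt1 protein to compounds spotted on small-molecule microarray slides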
[12] = growth effects on S. cerevisiae YJM789 – YJM789 clinical isolate, OD600, 24 h, basal, primary screen (AID 1089); conditions: higher = more signal, called active from +8 up or from −8 down;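 further: growth of clinical yeast isolate S. cerevisiae YJM 789 seeded 1000 cells per well; test concentration not given here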
[13] = S. pombe growth modifiers, basal conditions – strain 972, OD600, 24 h, no modulator, primary screen (AID 1090);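 further: basal condition with compound alone and no growth modifier present; test concentration not given here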; conditions: S. pombe 972 growth, higher = more signal, called active from +8 up or from −8 down
[14] = budding yeast growth modifiers under rapamycin – strain BY4716, OD600, 96 h, primary screen (AID 1091); further: test concentration not given here; conditions: S. cerevisiae BY4716 + rapamycin, higher = more signal, called active from +8 up or from −8 down
[15] = molecular target: Torsin-1A-interacting protein 2 (Homo sapiens) (UniProt Q8NFQ8); experiment: small molecules binding lysate-expressed LULL1 – cell lysate, human LULL1 lysate, 635/667 nm fluorescence, primary screen (AID 1092); conditions: small-molecule microarray, hLULL1 lysate binding, 635 nm fluorescence; higher = more signal;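 further: probe is lysate of COS7 cells overexpressing human LULL1; score merges per-feature 667 nm fluorescence with signal-to-noise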
[16] = optical density change of DRC41 E. coli – strain DRC41, OD650, 24 h, E. coli filamentation project, primary screen (AID 1093);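 further: MC1000 strain lacking acrAB efflux and sulA so SOS filamentation is blocked; test concentration not given here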; conditions: E. coli DRC41 growth, higher = more signal, called active from +8 up or from −8 down
[17] = probe aLefty2 binding to arrayed compounds – biochemical, biotinylated probe, 635/667 nm fluorescence, primary screen (AID 1094); conditions: small-molecule microarray, higher = more signal;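 further: score merges spot fluorescence near 667 nm with spot signal-to-noise ratio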
[18] = test system: Noggin (protein binding on small-molecule microarray); experiment: small molecules binding Noggin protein – biochemical, 635/667 nm fluorescence, primary screen (AID 1095); conditions: 635 nm fluorescence, higher = more signal;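 further: score merges 667 nm feature fluorescence with signal to noise over triplicate slides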
[19] = molecular target: Neurogenic locus notch homolog protein 3 (Homo sapiens) (UniProt Q9UM47); experiment: small molecules binding NOTCH3 protein – biochemical, 635/667 nm fluorescence, primary screen (AID 1096); conditions: small-molecule microarray, 635 nm fluorescence, higher = more signal
Neurogenic locus notch homolog protein 3 (Homo sapiens), sequence (Q9UM47 whole entry, looked up): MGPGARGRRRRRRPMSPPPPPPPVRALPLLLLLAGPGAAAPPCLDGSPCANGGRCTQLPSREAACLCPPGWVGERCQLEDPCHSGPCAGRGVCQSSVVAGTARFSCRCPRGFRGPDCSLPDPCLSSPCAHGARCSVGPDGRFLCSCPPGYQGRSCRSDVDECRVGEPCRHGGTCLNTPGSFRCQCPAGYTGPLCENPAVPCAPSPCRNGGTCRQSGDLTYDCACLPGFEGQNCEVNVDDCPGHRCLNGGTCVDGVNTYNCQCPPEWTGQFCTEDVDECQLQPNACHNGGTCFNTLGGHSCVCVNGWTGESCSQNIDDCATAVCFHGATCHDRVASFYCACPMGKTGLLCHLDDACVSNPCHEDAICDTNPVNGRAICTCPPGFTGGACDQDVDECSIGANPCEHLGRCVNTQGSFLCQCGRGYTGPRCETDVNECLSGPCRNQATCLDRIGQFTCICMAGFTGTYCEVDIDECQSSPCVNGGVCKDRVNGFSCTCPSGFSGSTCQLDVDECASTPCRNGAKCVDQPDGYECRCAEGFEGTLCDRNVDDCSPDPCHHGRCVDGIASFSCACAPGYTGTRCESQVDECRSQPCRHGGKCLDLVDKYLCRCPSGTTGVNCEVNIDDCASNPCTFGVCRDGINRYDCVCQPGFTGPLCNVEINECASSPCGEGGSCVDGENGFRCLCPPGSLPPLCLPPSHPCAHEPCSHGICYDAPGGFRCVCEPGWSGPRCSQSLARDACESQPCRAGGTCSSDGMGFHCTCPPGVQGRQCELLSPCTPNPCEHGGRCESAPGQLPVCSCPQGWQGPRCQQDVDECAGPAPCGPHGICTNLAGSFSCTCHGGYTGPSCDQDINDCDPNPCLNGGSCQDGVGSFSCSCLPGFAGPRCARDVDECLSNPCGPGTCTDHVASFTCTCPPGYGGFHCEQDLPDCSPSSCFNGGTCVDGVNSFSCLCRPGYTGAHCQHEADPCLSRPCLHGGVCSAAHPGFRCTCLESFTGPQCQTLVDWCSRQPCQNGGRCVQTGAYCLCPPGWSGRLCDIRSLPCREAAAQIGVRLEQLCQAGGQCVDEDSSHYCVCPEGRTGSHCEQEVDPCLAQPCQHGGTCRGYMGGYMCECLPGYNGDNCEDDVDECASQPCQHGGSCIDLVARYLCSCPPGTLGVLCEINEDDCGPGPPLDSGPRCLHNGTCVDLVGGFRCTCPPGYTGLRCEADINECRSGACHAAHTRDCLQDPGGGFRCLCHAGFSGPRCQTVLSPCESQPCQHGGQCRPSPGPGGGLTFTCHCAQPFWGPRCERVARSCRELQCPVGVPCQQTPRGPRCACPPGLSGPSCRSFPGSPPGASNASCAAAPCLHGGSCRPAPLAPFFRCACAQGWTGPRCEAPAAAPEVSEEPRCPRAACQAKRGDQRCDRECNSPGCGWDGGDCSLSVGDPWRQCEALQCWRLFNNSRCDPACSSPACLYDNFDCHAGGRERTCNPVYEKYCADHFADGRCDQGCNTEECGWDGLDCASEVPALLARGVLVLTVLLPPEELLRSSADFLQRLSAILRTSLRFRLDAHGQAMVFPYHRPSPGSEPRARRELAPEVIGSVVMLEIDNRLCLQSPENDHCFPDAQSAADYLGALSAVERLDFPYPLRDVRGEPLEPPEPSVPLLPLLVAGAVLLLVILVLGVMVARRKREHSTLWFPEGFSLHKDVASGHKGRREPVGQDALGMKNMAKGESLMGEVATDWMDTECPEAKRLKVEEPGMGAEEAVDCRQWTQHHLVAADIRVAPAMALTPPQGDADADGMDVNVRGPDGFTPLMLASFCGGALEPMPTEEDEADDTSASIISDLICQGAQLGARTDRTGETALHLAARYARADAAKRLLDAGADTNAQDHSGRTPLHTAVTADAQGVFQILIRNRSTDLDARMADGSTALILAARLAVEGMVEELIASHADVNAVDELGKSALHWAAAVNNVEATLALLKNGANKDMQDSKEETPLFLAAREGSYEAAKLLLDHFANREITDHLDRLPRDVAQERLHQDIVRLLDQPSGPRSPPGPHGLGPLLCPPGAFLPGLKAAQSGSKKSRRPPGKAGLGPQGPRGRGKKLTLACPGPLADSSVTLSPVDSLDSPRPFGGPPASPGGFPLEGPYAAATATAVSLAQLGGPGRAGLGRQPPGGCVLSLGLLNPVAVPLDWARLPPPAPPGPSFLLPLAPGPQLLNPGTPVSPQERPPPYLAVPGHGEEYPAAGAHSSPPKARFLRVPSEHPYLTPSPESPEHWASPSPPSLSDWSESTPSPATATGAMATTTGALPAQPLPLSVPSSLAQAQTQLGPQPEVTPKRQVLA

[20] = probe aEGFR binding to arrayed compounds – biochemical, biotinylated probe, 635/667 nm fluorescence, primary screen (AID 1097); conditions: small-molecule microarray, higher = more signal;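 further: probe is a biotinylated anti-EGFR antibody binding compounds printed on slides; score combines fluorescence near 667 nm and signal to noise of each spot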

Row | Structure (SMILES) | composite z-score [1] | composite z-score [2] | composite z-score [3] | composite z-score [4] | composite z-score [5] | composite z-score [6] | composite z-score [7] | z-score [8] | composite z-score [9] | composite z-score [10] | composite z-score [11] | z-score [12] | z-score [13] | z-score [14] | composite z-score [15] | z-score [16] | composite z-score [17] | composite z-score [18] | composite z-score [19] | composite z-score [20]
1 | CC(=O)NCCCC[C@@H]1NC(=O)[C@@H]2C[C@H](C(=O)NCCCCCCN(C)C)[C@H](c3ccc(O)cc3)N2C1=O | -0.438 | 1.71 | 0.0513 | 1.19 | 0.734 | 1.56 | 1.51 | 4.01 (inactive) | 0.541 | 0.797 | 1.54 | 0.146 (inactive) | -0.542 (inactive) | 0.905 (inactive) | 2.4 | 1.02 (inactive) | 0.691 | 1.61 | 1.08 | 0.177
2 | O=C(NCc1ccccc1)[C@@]1(Cc2ccccc2)COC(c2ccc(OCCCO)cc2)=N1 | 0.618 | 0.0094 | -0.255 | 0.0532 | 0.46 | 1.51 | 1.19 | -3.27 (inactive) | 0.792 | 0.113 | 1.41 | 1.51 (inactive) | -1.24 (inactive) | 36.4 (active) | 3.11 | 0.624 (inactive) | 0.188 | -0.629 | -0.0046 | -0.054
3 | C[C@@H]1CC[C@H]2C(=O)N3[C@@H](CC[C@@H](C)[C@@H]3c3cccc(N4CCOCC4)c3)C(=O)N2[C@H]1c1cccc(N2CCOCC2)c1 | 0.0943 | 0.378 | -0.166 | 0.616 | 0.92 | 0.414 | 1.1 | -0.531 (inactive) | 0.619 | 1.3 | 0.52 | 0.123 (inactive) | 0.132 (inactive) | 0.651 (inactive) | 0.44 | 0.593 (inactive) | -0.275 | 0.252 | 0.464 | -0.012
4 | COC(=O)C1=CC(c2ccc(CO)cc2)=CC(c2cccs2)N(Cc2cccc(OC(F)(F)F)c2)C=C1C(=O)OC (stereo not given) | -0.0169 | 1.41 | -0.0375 | 0.862 | 1.17 | 2.03 | 1.17 | -0.497 (inactive) | 0.48 | 0.0866 | 1.27 | -0.107 (inactive) | -1.75 (inactive) | 0.434 (inactive) | 3.31 | 0.241 (inactive) | 0.006 | -0.0249 | 1.13 | -0.0187
5 | COC(=O)C1=CC(c2ccc(CO)cc2)=CC(C2CC2)N(Cc2sc3ccccc3c2Cl)C=C1C(=O)OC (stereo not given) | 0.541 | 1.99 | 0.0083 | 0.88 | 1.26 | 1.68 | 1.33 | -2.15 (inactive) | 1.32 | 0.065 | 1.55 | -2.21 (inactive) | -5.52 (inactive) | -1.12 (inactive) | 3.07 | -2.06 (inactive) | 0.214 | 0.331 | 1.1 | 0.157
6 | O=C(NCc1ccccc1)c1ccc(Br)cc1[N+](=O)[O-] | -0.375 | 0.13 | -0.138 | 0.438 | 0.596 | 0.661 | 0.341 | -0.567 (inactive) | 0.514 | -0.114 | 0.54 | -1.19 (inactive) | -1.08 (inactive) | -0.778 (inactive) | 0.715 | 0.768 (inactive) | 0.109 | 0.0399 | 0.338 | -0.0353
